# Results filed as inconclusive are left out. Entries that show only a call come without a potency. A number with no mark means an inactive call. Calls of active or inactive are those of the source. Calls come from the whole dose curve; as a rule, active = well fitted curve in the direction sought with a large enough effect; inconclusive = small, poorly fitted or top-dose-only effect, or another doubt; inactive = no such curve, though single readings can be large; an effect the other way counts as inactive or inconclusive.
# Experiments:
# [1] = qHTS for Inhibitors of the Aldehyde Dehydrogenase Family (ALDH1A2, ALDH1A3, ALDH2, ALDH3A1) (AID 2061307); conditions: ALDH inhibition qHTS; series mostly up to 50.3 µM; note: nearly all actives have a fitted effect of over 50% in size; for potency: test system not described further here; potency is the fitted concentration of half-maximal effect
# [2] = molecular target: Aldehyde dehydrogenase, mitochondrial (Homo sapiens) (UniProt P05091); assay: qHTS for Inhibitors of the Aldehyde Dehydrogenase Family (ALDH2) Primary screen (AID 2061308); conditions: ALDH2 enzyme inhibition qHTS, 1536-well; series mostly up to 56 µM; note: nearly all actives have a fitted effect of over 55% in size; note: potency is the fitted concentration of half-maximal effect
# [3] = molecular target: Retinaldehyde dehydrogenase 3 (Homo sapiens) (UniProt P47895); assay: qHTS for Inhibitors of the Aldehyde Dehydrogenase Family (ALDH1A3) Confirmatory screens (AID 2061311); conditions: ALDH inhibition qHTS; series mostly up to 46 µM; note: nearly all actives have a fitted effect of over 60% in size; note: potency is the fitted concentration of half-maximal effect
# [4] = molecular target: Retinal dehydrogenase 2 (Homo sapiens) (UniProt O94788); assay: qHTS for Inhibitors of the Aldehyde Dehydrogenase Family (ALDH1A2) Confirmation screens (AID 2061314); conditions: ALDH1A2 enzyme inhibition qHTS confirmation; series mostly up to 45.9 µM; note: nearly all actives have a fitted effect of over 65% in size; note: potency is the fitted concentration of half-maximal effect
# [5] = molecular target: Aldehyde dehydrogenase 1A1 (Homo sapiens) (UniProt P00352); assay: qHTS for Inhibitors of the Aldehyde Dehydrogenase Family (ALDH1A1) Confirmatory screens (AID 2061316); conditions: ALDH inhibition qHTS; series mostly up to 47.3 µM; note: nearly all actives have a fitted effect of over 65% in size; note: potency is the fitted concentration of half-maximal effect
# [6] = molecular target: Retinaldehyde dehydrogenase 3 (Homo sapiens) (UniProt P47895); assay: qHTS for Inhibitors of the Aldehyde Dehydrogenase Family (ALDH1A3) Primary screen (AID 2061315); conditions: ALDH inhibition qHTS; series mostly up to 56 µM
Structure (SMILES),Potency [1],Potency [2],Potency [3],Potency [4],Potency [5],Potency [6],"activity change, negative = inhibition [3]"
CN(C)c1cccc(-c2cnc(N3CCC(C(N)=O)CC3)s2)c1,8.96 µM (active),inactive,15.9 µM (active),inactive,10.1 µM (active),–,–
O=C1N/C(=C\c2ccco2)C(=O)N1Cc1ccccc1,0.798 µM (active),inactive,11.3 µM (active),12.7 µM (active),3.57 µM (active),inactive,–
CC(=O)Nc1ccc(OCc2cccc(C3Nc4ccccc4C(=O)N3Cc3ccco3)c2)cc1 (stereo not given),10.1 µM (active),inactive,12.7 µM (active),14.2 µM (active),5.65 µM (active),inactive,–
NC(=O)C1CCN(c2ncc(-c3ccc(Br)cc3)s2)CC1,5.65 µM (active),inactive,22.4 µM (active),inactive,11.3 µM (active),inactive,–
c1ccc(-n2cc(-c3nnc4n3CCCCC4)cn2)cc1,inactive,inactive,14.2 µM (active),12.7 µM (active),inactive,inactive,–
Cc1ccc(S(=O)(=O)Nc2cnccc2C(=O)Nc2nc(-c3ccc4c(c3)CCCC4)cs2)cc1,22.5 µM (active),inactive,inactive,8.96 µM (active),11.3 µM (active),inactive,–
O=C(CSc1nc2ccccc2n1CCc1ccccc1)c1ccc(O)c(O)c1,12.7 µM (active),inactive,11.3 µM (active),inactive,7.98 µM (active),inactive,–
Cc1ccc(OCCn2c(CCNC(=O)c3cccc(C(F)(F)F)c3)nc3ccccc32)cc1,inactive,inactive,inactive,inactive,inactive,inactive,–
Cc1ccc(CN(C)c2ncnc3ccc(-c4ccc(C#N)n4C)cc23)o1,3.16 µM (active),inactive,22.4 µM (active),–,12.7 µM (active),inactive,–
Cc1ccc(NC(=O)CN2C(=O)N/C(=C\c3cccn3-c3ccc(C(=O)O)cc3)C2=O)cc1,inactive,inactive,inactive,–,–,inactive,–
C/C(=C\c1cccc(C(F)(F)F)c1)C1Nc2cccc3cccc(c23)N1,inactive,inactive,11.3 µM (active),–,–,inactive,–
O=C(OCC#CCSc1nnc(-c2cccc3ccccc23)o1)c1ccncc1,inactive,inactive,2.01 µM (active),–,inactive,inactive,–
Cc1csc(CN(C)c2ncnc3ccc(-c4ccc5c(c4)OCO5)cc23)n1,0.201 µM (active),inactive,25.1 µM (active),–,12.7 µM (active),inactive,–
CC(=O)Nc1sc2c(c1-c1nc3ccccc3s1)CN(C(C)C)C2,inactive,inactive,inactive,–,–,inactive,–
Cc1cc(-c2nnc3n2CCCCC3)c(C)n1-c1cccc2ccccc12,inactive,inactive,–,–,12.7 µM (active),–,-18.8% [at 0.022 µM]
O=C1Nc2ccccc2/C1=C/c1cccc(C(=O)O)c1,2.24 µM (active),inactive,4 µM (active),–,inactive,–,–
Cc1ccc(CN(C)c2ccc(N3CCN(C)CC3)cc2)cc1,inactive,10 µM (active),20.1 µM (active),–,2.01 µM (active),–,–
c1csc(CNc2ccc(N3CCOCC3)cc2)c1,inactive,inactive,–,22.5 µM (active),–,–,–
COc1ccc(C2Nc3ccccc3C(=O)N2Cc2ccc(CNC(=O)CO)cc2)cc1COc1ccc(NC(C)=O)cc1 (stereo not given),4.49 µM (active),inactive,–,12.7 µM (active),–,inactive,–
CN(C)[C@H]1CCN(c2cccc(Nc3nn4c(=O)c5ccccc5nc4s3)c2)C1,inactive,inactive,3.18 µM (active),–,5.04 µM (active),inactive,–
COc1ccc(C2Nc3ccccc3C(=O)N2Cc2ccc(-c3ccccc3)cc2)cc1COc1ccc(NC(C)=O)cc1 (stereo not given),1.79 µM (active),inactive,11.2 µM (active),–,–,inactive,–
O=c1[nH]c(CN2CCOCC2)nc2sc3c(c12)CCCC3,inactive,inactive,inactive,–,inactive,inactive,–
CCCCN1C(=O)c2ccccc2NC1c1ccc(OC)c(COc2ccc(NC(C)=O)cc2)c1 (stereo not given),7.12 µM (active),inactive,12.6 µM (active),–,–,inactive,–
Cc1ccc(OCCn2c3c(c4ccccc42)CN(C(=O)C2CCCCC2)CC3)cc1,1.59 µM (active),inactive,11.3 µM (active),–,2.01 µM (active),inactive,–
Nc1ccccc1OC1=NS(=O)(=O)c2ccccc21,inactive,2.51 µM (active),–,inactive,–,inactive,–

# From PubChem BioAssay (NCATS)
